Inconclusive results are not listed. Calls of active or inactive are those of the source. The call rests on the fitted dose curve; in most records, active means well fitted inhibition curve with a large enough effect; inconclusive means small, poorly fitted or top-dose-only effect; inactive means flat fitted curve, though single readings scatter.

The assay concerns the target Dual specificity tyrosine-phosphorylation-regulated kinase 1A (Homo sapiens) (UniProt Q13627). Kind of assay: Confirmation Assay for Inhibitors of Dyrk1a (Kinase-Glo Assay): KU probe. The following applies: Kinase-Glo ATP luminescence; series mostly up to 76.9 µM. From the text:
NIH Molecular Libraries Probe Production Centers Network [MLPCN] NIH Chemical Genomics Center [NCGC] MLSCN Grant: 1R03MH084827-01 PI Name: Tom Misteli NCGC Assay Overview: The CMGC group of protein kinases which includes CDK-like kinases (Clk) and Dyks are essential kinases found in all eukaryotes. Clks have been implicated to play a role in the regulation of alternative splicing; while Dyrks, in particular over expression of Dyrk1A, has been linked to diseases as Down syndrome (DS; OMIM 190685) and Alzheimer disease (AD; OMIM 104300). Among the members of the CMGC group, the Clks and the Dyrks are very closely related therefore to determine validity and selectivity of an active compound observed in the CLK4 qHTS screen (AID:1770), a bioluminescent counter-screen against Dyrk1A was developed. In addition, potent and selective compounds against Dyrk1A were identified to further assess the role of this enzyme in DS and AD. Dyrk1A (Invitrogen, cat # PV3785) was assayed using ATP and DYRKtide (AnaSpec, cat# 62698) as substrates. Promega Kinase-Glo (cat# V6712) technology was used to detect the residual ATP following kinetic reaction. The Kinase-Glo Plus contains Ultra-Glo [5] luciferase and D-luciferin which generates a bioluminescence signal from the remaining ATP. No enzyme and harmine (Sigma, cat # 286044-1G), a compound shown to inhibit Dyrks were used as a positive control; while DMSO treatment was used as a negative control.
NCGC Assay Protocol Summary: Two uL/well of substrate solution (8uM Dyrktide, 2uM ATP, 25mM Tris-HCl pH 7.5, 10mM MgCl2 , 0.5mM EGTA, 5mM cystein, 0.01% Triton X-100 final concentration) was dispensed into 1536-well assay plates (Greiner, solid white, medium-binding plates) with Aurora Discovery BioRAPTR Flying Reagent Dispenser (FRD, Beckton-Dickenson). Compound solution (23 nL) was transferred to the assay plate using Kalypsys pin tool equipped with a 1536-pin tool. One uL/well enzyme solution (5nM Dyrk1A, 25mM Tris-HCl pH7.5, 10mM MgCl2, 0.5mM EGTA, 5mM cystein, 0.01% Triton X-100 final concentration) was then added using FRD yielding a total kinase reaction volume of 3uL/well. After 2 hours of room temperature incubation, 3uL Kinase-Glo detection reagent was added for a final assay volume of 6uL/well. The plates were spun for 30 seconds (1000 rpm) and incubated at ambient temperature for 2 minutes followed by a luminescence read using Perkin Elmer ViewLux plate reader at 3 seconds exposure time and 2x binning.
(In general: In Kinase-Glo more light means more ATP remaining.)
With `c1nc(NCC2CCCC2)c2cc(-c3ccc4c(c3)OCO4)ccc2n1`, the Potency was 0.0654 µM (active).

On to `Clc1ccc(CNc2ccnc(-c3ccc4[nH]ncc4c3)n2)cc1Cl`, for which the Potency is 4.63 µM (active). To `c1cncc(CNc2ccnc(-c3ccc4cn[nH]c4c3)n2)c1` belongs 2.07 µM (active). Under `FC(F)(F)c1cc(Br)cc(Nc2nccc(-c3ccc4c(c3)OCO4)n2)c1` stands 0.519 µM (active); under `CCCNc1ncnc2ccc(-c3ccc4c(c3)OCO4)cc12`, 0.116 µM (active). Under `O=c1cnc2cnc(Nc3ccccc3)nc2n1CCc1ccccc1` stands 0.292 µM (active); under `c1nc(NC[C@@H]2CCCO2)c2cc(-c3ccc4c(c3)OCO4)ccc2n1`, 0.13 µM (active); under `CN(C)c1ccc(-c2nccc(NCc3ccc(Cl)cc3)n2)cc1`, “inactive”. Consider `Cc1c(-c2ccnc(NCc3ccc(Cl)cc3)n2)sc(=O)n1C`, for which the Potency was 0.164 µM (active). Consider `c1cncc(CNc2ccnc(-c3ccc4ccccc4c3)n2)c1`, for which the Potency was 14.6 µM (active).

As to `c1coc(-c2ccnc(-c3ccc4c(c3)OCO4)n2)c1`, the Potency is 20.7 µM (active). Under `c1cncc(CNc2nccc(-c3ccc4cn[nH]c4c3)n2)c1` stands 0.207 µM (active). For the compound `Clc1ccc(CNc2nccc(-c3ccc4[nH]ncc4c3)n2)cc1Cl`, the Potency was 0.328 µM (active). With `CN(C)c1ccc(-c2nccc(NCc3ccccc3)n2)cc1`, the Potency result is “inactive”. With `COc1cccc(-c2ccnc(NCc3ccc(Cl)c(Cl)c3)n2)c1`, the Potency was 5.82 µM (active).

Turning to `Brc1cc(Br)cc(CNc2ccnc(-c3ccc4c(c3)OCO4)n2)c1`, the Potency result was “inactive”.

`Clc1ccc(CNc2ncncc2-c2ccc3c(c2)OCO3)cc1`: the Potency was 26 µM (active). Consider `N#Cc1cccc(-c2ncccn2)c1`, for which the Potency entry was “inactive”. To `c1nc(NCCC2CCCO2)c2cc(-c3ccc4c(c3)OCO4)ccc2n1` (stereo not given) belongs 0.164 µM (active); to `Cc1noc(C)c1-c1ncccn1`, “inactive”; to `c1nc(NCCc2cnc[nH]2)c2cc(-c3ccc4c(c3)OCO4)ccc2n1`, 0.328 µM (active). With `CC(=O)c1ccc(-c2ccc3ncnc(NCc4ccc(C)o4)c3c2)o1`, the Potency was 1.64 µM (active). To `Brc1ccc(CNc2ccnc(-c3ccc4c(c3)OCO4)n2)cc1Br` belongs “inactive”; to `Cc1c(-c2ccnc(Nc3cc(Br)cc(C(F)(F)F)c3)n2)sc(=O)n1C`, 0.13 µM (active). Regarding `CN(C)c1ccc(-c2nccc(NCc3ccc(Cl)c(Cl)c3)n2)cc1`, the Potency result was “inactive”. On to `Clc1ccc(CNc2nccc(-c3ccc4c(c3)OCCO4)n2)cc1Cl`, for which the Potency was 0.207 µM (active). As to `Cc1ccc(CNc2ccnc(-c3ccc4c(c3)OCO4)n2)cc1`, the Potency result was “inactive”. `c1cncc(CNc2nccc(-c3ccc4[nH]ncc4c3)n2)c1`: the Potency is 0.146 µM (active).

As for `Cc1ccc(CNc2ccnc(-c3ccc(N(C)C)cc3)n2)cc1`, the Potency entry was “inactive”. For the compound `CCN(C)c1ncnc2ccc(-c3ccc4c(c3)OCO4)cc12`, the Potency is 0.26 µM (active). On to `c1cncc(CNc2ncncc2-c2ccc3c(c2)OCO3)c1`, for which the Potency is 26 µM (active). Under `COc1ccc(-c2ccnc(NCc3ccc(Cl)cc3)n2)cc1` stands 1.84 µM (active).

`c1nc(NCC2CCCOC2)c2cc(-c3ccc4c(c3)OCO4)ccc2n1` (stereo not given): the Potency was 0.116 µM (active). To `c1nc(NCC2CCCCO2)c2cc(-c3ccc4c(c3)OCO4)ccc2n1` (stereo not given) belongs 0.0654 µM (active). To `CC(C)(C)CNc1ncnc2ccc(-c3ccc(C(=O)O)o3)cc12` belongs 2.32 µM (active); to `CC(C)(C)CNc1ncnc2ccc(-c3ccc4c(c3)OCO4)cc12`, 0.0116 µM (active); to `COc1cccc(-c2ccnc(NCc3ccc(Cl)cc3)n2)c1`, 7.33 µM (active). Regarding `CN(CC1CCCCC1)c1ncnc2ccc(-c3ccc4c(c3)OCO4)cc12`, the Potency was 1.16 µM (active). Under `c1cc(-c2ccoc2)nc(-c2ccc3c(c2)OCO3)n1` stands 29.2 µM (active); under `c1ccc(CNc2ccnc(-c3ccc4c(c3)OCO4)n2)cc1`, 26 µM (active).

The values above are taken from PubChem BioAssay AID624093 (National Center for Advancing Translational Sciences (NCATS), 2012).
